We go through 20 molecules from PubChem BioAssay.

The nature of assay [1]: antimalarial activity against Dd2 strain (AID 2302;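 active = growth inhibition above 50% at the single 2 µM test dose, taken to imply half-maximal potency below 2 µM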;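 also: 0% = DMSO untreated growth and 100% = chloroquine plus artemisinin killed control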). The following applies: P. falciparum Dd2 in RBCs, LDH growth readout, 72 h; at 2 µM; stronger effect = higher value.
A short description of assay [2]: HepG2 cytotoxicity, primary screen, cytotoxicity control for P. falciparum antimalarial project, cell-based, ATP luminescence (AID 2303;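 active = inhibition above 50%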;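 also: 0% = DMSO wells and 100% = digitonin-killed cells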). Conditions: HepG2 viability, 24-48 h, at 10 µM, stronger effect = higher value.
In assay [3] the target is L-lactate dehydrogenase (Plasmodium falciparum (isolate CDC / Honduras)) (UniProt Q27743). Nature of the assay: PfLDH activity inhibition – cell lysate, 3D7 strain, counter-screen for P. falciparum growth inhibition project (AID 2304).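 Also: 0% = vehicle and 100% = reference inhibitor.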 Conditions: P. falciparum 3D7 crude extract, LDH APAD/NBT absorbance; at 2 µM; stronger effect = higher value. For orientation: A counterscreen serves to expose hits that act by an unwanted route or on another target.
L-lactate dehydrogenase (Plasmodium falciparum (isolate CDC / Honduras)), sequence (Q27743 whole entry, looked up): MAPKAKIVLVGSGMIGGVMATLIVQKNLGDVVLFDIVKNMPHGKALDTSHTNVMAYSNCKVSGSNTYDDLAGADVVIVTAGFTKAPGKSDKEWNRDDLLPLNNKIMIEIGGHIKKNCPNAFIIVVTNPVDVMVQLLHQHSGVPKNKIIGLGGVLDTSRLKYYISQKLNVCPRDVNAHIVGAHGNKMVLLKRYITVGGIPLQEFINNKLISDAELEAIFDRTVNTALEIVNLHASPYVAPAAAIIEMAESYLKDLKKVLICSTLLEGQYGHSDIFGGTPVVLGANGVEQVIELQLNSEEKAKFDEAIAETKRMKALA

A short description of assay [4]: inhibition of 3D7 malaria parasite growth – strain 3D7 (AID 2306).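 Also: 0% = DMSO wells and 100% = chloroquine plus artemisinin control wells.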 The following applies: P. falciparum 3D7 erythrocytic growth, LDH absorbance, 72 h; at 2 µM; stronger effect = higher value.
The target of assay [5] is Calcium-dependent protein kinase 1 (Plasmodium falciparum (isolate 3D7)) (UniProt P62344). Nature of the assay: PfCDPK1 kinase inhibitors, biochemical, TCAMS library (AID 1159585; cut-off not given, nearly all actives have IC50 up to about 0.98 µM;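 also: inhibitors leave more ATP so luminescence rises with inhibition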). The following applies: recombinant PfCDPK1, Kinase-Glo ATP depletion luminescence. On the technique in general: In Kinase-Glo more light means more ATP remaining.
Calcium-dependent protein kinase 1 (Plasmodium falciparum (isolate 3D7)), sequence (P62344 whole entry, looked up): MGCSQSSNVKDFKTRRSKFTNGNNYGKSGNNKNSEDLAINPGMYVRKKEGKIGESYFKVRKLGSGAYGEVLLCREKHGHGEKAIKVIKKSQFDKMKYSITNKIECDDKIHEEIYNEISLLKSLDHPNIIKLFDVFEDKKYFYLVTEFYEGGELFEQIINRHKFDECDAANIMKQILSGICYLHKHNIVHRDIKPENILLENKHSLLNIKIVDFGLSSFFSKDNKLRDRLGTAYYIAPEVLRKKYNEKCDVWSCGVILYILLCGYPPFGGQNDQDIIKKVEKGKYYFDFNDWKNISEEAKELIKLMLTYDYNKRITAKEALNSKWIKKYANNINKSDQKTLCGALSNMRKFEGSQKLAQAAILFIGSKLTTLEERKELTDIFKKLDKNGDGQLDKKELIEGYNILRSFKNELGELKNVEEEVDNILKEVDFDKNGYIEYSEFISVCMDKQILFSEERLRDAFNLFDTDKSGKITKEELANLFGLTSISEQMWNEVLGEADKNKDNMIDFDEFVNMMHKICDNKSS
The target of assay [6] is Plasmodium falciparum protein kinase 6 (PK6, PF3D7_1337100) (UniProt Q8IDW1). Nature of the assay: PfPK6 kinase inhibitors, biochemical, TCAMS library (AID 1159586). The following applies: recombinant PfPK6, Kinase-Glo ATP depletion luminescence.
Plasmodium falciparum protein kinase 6 (PK6, PF3D7_1337100), sequence (Q8IDW1 1-305): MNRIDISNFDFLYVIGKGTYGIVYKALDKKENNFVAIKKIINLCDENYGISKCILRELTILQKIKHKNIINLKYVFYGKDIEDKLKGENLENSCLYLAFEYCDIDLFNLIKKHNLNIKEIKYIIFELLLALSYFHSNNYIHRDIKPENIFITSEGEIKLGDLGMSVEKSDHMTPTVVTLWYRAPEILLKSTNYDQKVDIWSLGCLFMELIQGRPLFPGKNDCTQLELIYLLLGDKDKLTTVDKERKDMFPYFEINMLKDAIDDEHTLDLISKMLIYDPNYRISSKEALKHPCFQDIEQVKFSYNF
For assay [7], the target named is Protein kinase 7 (PK7), Plasmodium falciparum 3D7 (PF3D7_0213400) (UniProt Q7YTF7). Put plainly: inhibition of Plasmodium PK7 catalytic activity – biochemical, TCAMS antimalarial set, Kinase-Glo luminescence (AID 1159587). Conditions: recombinant PfPK7, Kinase-Glo ATP depletion luminescence.
Protein kinase 7 (PK7), Plasmodium falciparum 3D7 (PF3D7_0213400), sequence (Q7YTF7 1-343): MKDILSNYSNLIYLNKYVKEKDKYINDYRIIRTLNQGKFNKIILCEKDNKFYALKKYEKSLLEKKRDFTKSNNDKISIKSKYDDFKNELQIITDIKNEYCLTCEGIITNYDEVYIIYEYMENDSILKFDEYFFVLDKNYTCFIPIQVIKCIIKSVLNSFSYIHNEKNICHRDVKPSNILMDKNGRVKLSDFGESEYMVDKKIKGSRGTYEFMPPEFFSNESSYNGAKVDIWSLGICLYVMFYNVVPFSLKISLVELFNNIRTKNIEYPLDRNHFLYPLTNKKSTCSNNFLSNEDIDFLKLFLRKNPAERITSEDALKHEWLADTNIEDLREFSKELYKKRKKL
The target in assay [8] is Calcium-dependent protein kinase 4 (Plasmodium falciparum (isolate 3D7)) (UniProt Q8IBS5). Nature of the assay: PfCDPK4 kinase inhibitors, biochemical, TCAMS library (AID 1159588; cut-off not given, nearly all actives have IC50 up to about 0.91 µM). The following applies: recombinant PfCDPK4, Kinase-Glo ATP depletion luminescence.
Calcium-dependent protein kinase 4 (Plasmodium falciparum (isolate 3D7)), sequence (Q8IBS5 whole entry, looked up): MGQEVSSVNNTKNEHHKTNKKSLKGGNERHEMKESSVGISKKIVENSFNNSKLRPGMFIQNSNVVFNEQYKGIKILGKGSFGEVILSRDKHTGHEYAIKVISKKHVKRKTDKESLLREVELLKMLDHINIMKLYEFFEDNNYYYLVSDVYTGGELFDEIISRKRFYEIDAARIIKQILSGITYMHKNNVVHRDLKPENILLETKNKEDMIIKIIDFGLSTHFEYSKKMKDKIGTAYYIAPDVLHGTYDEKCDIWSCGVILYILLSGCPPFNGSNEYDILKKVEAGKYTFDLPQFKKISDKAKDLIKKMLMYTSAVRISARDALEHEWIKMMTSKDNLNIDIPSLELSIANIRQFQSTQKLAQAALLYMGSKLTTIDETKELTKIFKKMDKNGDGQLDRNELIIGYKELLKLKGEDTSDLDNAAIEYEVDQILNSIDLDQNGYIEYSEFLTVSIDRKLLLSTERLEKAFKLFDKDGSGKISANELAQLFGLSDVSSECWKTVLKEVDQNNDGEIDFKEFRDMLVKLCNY

Values without a mark were called inactive. For some of these results: Potency and affinity values are given separately. Active and inactive are the calls of the source. Unless noted, no rule for the calls is given here.

By inhibition is commonly meant the drop in the measured response relative to a control, in per cent.

On to `Cc1cccc2[nH]c(-c3ccc(-c4cccc(CNCCNC(=O)c5ccnn5C)c4)cc3)nc12`, for which the growth inhibition in assay [1] is 92% (active); in assay [4] it was 100% (active). The inhibition is 17% in assay [2] and -4% in assay [3]. The result in assay [5], in assay [6], in assay [7] and in assay [8] was inactive.

As to `CC[C@H](C)CNC(=O)c1cncc(-c2ccc(CNC3Cc4ccccc4C3)cc2)c1`, the growth inhibition in assay [1] was 95% (active); in assay [4], 101% (active). For the same molecule, the inhibition was 14% in assay [2] and 3% in assay [3]. Moreover, the outcome in assay [5], in assay [6], in assay [7] and in assay [8] was inactive.

Consider `CC(C)Nc1ccc(Nc2ccnc3cc4ccccc4cc23)cc1`, for which the growth inhibition in assay [1] is 81% (active); in assay [4], 100% (active). Also, the inhibition in assay [2] is 37%; in assay [3], -3%. For the same molecule, the outcome in assay [5], in assay [6], in assay [7] and in assay [8] was inactive.

As for `Cc1ccc(-n2cc(CNCC3CCN(CCO)CC3)c(-c3ccc(F)cc3)n2)cc1`, the growth inhibition in assay [1] was 18%; in assay [4], 91% (active). For the same molecule, the values for the inhibition in assay [2] and in assay [3] were 29% and -1%, respectively. The outcome in assay [5], in assay [6], in assay [7] and in assay [8] was inactive.

`CC(C)C[C@H]1C(=O)N[C@H](C2Cc3ccccc3C2)C(=O)N1[C@@H](C(=O)Nc1ccccc1OCc1ccccc1)c1ccc(F)cc1F`: the growth inhibition in assay [1] was 67% (active); in assay [4], 90% (active). The results for the inhibition in assay [2] and in assay [3] were 12% and 5%, respectively. In addition, the outcome in assay [5], in assay [6], in assay [7] and in assay [8] was inactive.

As for `COc1ccccc1-c1csc(C(=O)NCC2CCN(Cc3ccc(C(C)C)cc3)C2)c1` (stereo not given), the growth inhibition in assay [1] is 6%; in assay [4], 81% (active). Moreover, the inhibition in assay [2] is 24%; in assay [3], 1%. For the same molecule, the outcome in assay [5], in assay [6], in assay [7] and in assay [8] was inactive.

On to `Cc1ccc(Nc2nc(N)c3ccccc3n2)cc1`, for which the growth inhibition was 12% in assay [1] and 94% (active) in assay [4]. Also, the inhibition in assay [2] is 9%; in assay [3] it was 8%. Further, the outcome in assay [5], in assay [6], in assay [7] and in assay [8] was inactive.

Regarding `Cc1cc(Nc2ccccc2)nc(Nc2ccccc2)n1`, the growth inhibition in assay [1] was 74% (active); in assay [4] it was 96% (active). For the same molecule, the inhibition was 0% in assay [2] and -1% in assay [3]. For the same molecule, the outcome in assay [5], in assay [6], in assay [7] and in assay [8] was inactive.

Consider `O=C(Nc1ccc2ccccc2c1)N(CCCn1ccnc1)Cc1csc(-c2ccc(CNCc3ccccc3)cc2)n1`, for which the growth inhibition in assay [1] is 53% (active); in assay [4], 99% (active). Also, the results for the inhibition in assay [2] and in assay [3] were 10% and 0%, respectively. Moreover, the outcome in assay [5], in assay [6], in assay [7] and in assay [8] was inactive.

In the case of `Cn1cc(C(=O)Nc2cccc(-c3cccc(-c4nc5ccccc5[nH]4)c3)c2)n(C)c1=O`, the figures for the growth inhibition in assay [1] and in assay [4] were 60% (active) and 99% (active), respectively. The inhibition in assay [2] was 0%; in assay [3], -6%. The result in assay [5], in assay [6], in assay [7] and in assay [8] was inactive.

Consider `CC(=O)Nc1ccc(C(=O)N2CCN(c3ccnc4cc(Cl)ccc34)CC2)cc1`, for which the growth inhibition in assay [1] is 43%; in assay [4], 93% (active). In addition, the inhibition is 2% in assay [2] and -5% in assay [3]. The result in assay [5], in assay [6], in assay [7] and in assay [8] was inactive.

As to `Nc1nc(-c2ccc3c(Nc4ccc(F)c(Cl)c4)ccnc3c2)cs1`, the growth inhibition was 88% (active) in assay [1] and 100% (active) in assay [4]. The inhibition in assay [2] is 13%; in assay [3], 0%. The result in assay [5], in assay [6], in assay [7] and in assay [8] was inactive.

Consider `CCOc1ccc(C(=O)N2CCOC(CCN3CCC4(CCc5ccccc54)CC3)(c3ccc(Cl)c(Cl)c3)C2)cc1` (stereo not given), for which the values for the growth inhibition in assay [1] and in assay [4] were 25% and 81% (active), respectively. The results for the inhibition in assay [2] and in assay [3] were 25% and 1%, respectively. Besides, the result in assay [5], in assay [6], in assay [7] and in assay [8] was inactive.

For the molecule `Cc1noc(C)c1-c1cccc(CNCc2ccc(-c3ccc(-c4nc5ccc(C(F)(F)F)cc5[nH]4)s3)cc2)c1`, the growth inhibition in assay [1] was 99% (active); in assay [4] it was 102% (active). Further, the figures for the inhibition in assay [2] and in assay [3] were 54% (active) and 3%, respectively. Also, the result in assay [5], in assay [6], in assay [7] and in assay [8] was inactive.

With `CC(C)c1ccc(CN2CCC(CNC(=O)c3cc(-c4cccc(C(F)(F)F)c4)cs3)C2)cc1` (stereo not given), the growth inhibition was 60% (active) in assay [1] and 99% (active) in assay [4]. The inhibition in assay [2] was 36%; in assay [3], 5%. Moreover, the result in assay [5], in assay [6], in assay [7] and in assay [8] was inactive.

In the case of `CCCC(C)Nc1nc(C)cc(N[C@@H](CC(C)C)C(=O)NC2CCCC2)n1` (stereo not given in full), the growth inhibition in assay [1] is 22%; in assay [4], 85% (active). The inhibition in assay [2] was 6%; in assay [3] it was -2%. Further, the outcome in assay [5], in assay [6], in assay [7] and in assay [8] was inactive.

Consider `CC(CN1CCN(C)CC1)C(=O)Nc1ccc(-c2ccc(-c3nc4ccccc4[nH]3)s2)cc1` (stereo not given), for which the results for the growth inhibition in assay [1] and in assay [4] were 79% (active) and 100% (active), respectively. For the same molecule, the inhibition in assay [2] was 5%; in assay [3], 4%. Moreover, the result in assay [5], in assay [6], in assay [7] and in assay [8] was inactive.

On to `O=C(CC(=O)C(F)(F)F)c1ccccc1[N+](=O)[O-]`, for which the growth inhibition in assay [1] was 95% (active); in assay [4], 97% (active). Also, the inhibition was 65% (active) in assay [2] and -6% in assay [3]. The result in assay [5], in assay [6], in assay [7] and in assay [8] was inactive.

Turning to `COc1ccc(-c2cc(-c3nc4ccc(CN)cc4[nH]3)c(=O)n(C)c2)cc1OC`, the growth inhibition in assay [1] is 56% (active); in assay [4], 85% (active). Further, the inhibition in assay [2] was -12%; in assay [3], 4%. Also, the outcome in assay [5], in assay [6], in assay [7] and in assay [8] was inactive.

As to `CN(C)CCC1CCN(CCS(=O)(=O)c2cccc(Nc3ncc(-c4cccc(F)c4)cn3)c2)CC1`, the growth inhibition is 12% in assay [1] and 96% (active) in assay [4]. In addition, the inhibition in assay [2] is 59% (active); in assay [3], -2%. Besides, the outcome in assay [5], in assay [6], in assay [7] and in assay [8] was inactive.
